Compound activity from PubChem BioAssay.
PKA-R1A activ: activators of PKA-R1A holoenzyme, primary screen, biochemical, fluorescence polarization, Cy5-IP20, bovine R1A, mouse PKAc; cAMP-dependent protein kinase type I-alpha regulatory subunit (Bos taurus) + …; PKA-R1A dissociation; scaled: DMSO 0%, 113 µM cGMP 100%; actives 0.083% (n = 340,000); activation, % at 11.4 µM;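 active = percent activation above the mean of all tested compounds plus 3 SD, cut at about 19% in these data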;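 also: higher means more PKAc released from R1A so a rise in polarization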
Neddylation inh: inhibitors of cullin neddylation, primary screen, biochemical, TR-FRET, uHTS, NAE and Ubc12. NEDD8-conjugating enzyme Ubc12 (Homo sapiens) + NEDD8-activating enzyme E1 regulatory …. inhibition, % at 25 µM. actives 0.58% (n = 360,000). AID 651699, 2012; in the data active = inhibition above about 36%
PKA-R2B act: activators of PKA-R2B holoenzyme, primary screen, biochemical, fluorescence polarization, Cy5-IP20, human. cAMP-dependent protein kinase catalytic subunit beta (Homo sapiens) + cAMP-dependent …. PKA-R2B holoenzyme dissociation; R2B truncated from residue 108, S112A mutant; 0% DMSO only, 100% 113 µM cGMP. activation, % at 11.4 µM. actives 0.079% (n = 340,000);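 active = activation above a cutoff set at the mean over all compounds plus 3 SD, cut at about 18% in these data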;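 also: higher means more holoenzyme dissociation and a rise in polarization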
Rpn11 block: Rpn11 (PSMD14) deubiquitinase inhibitors, primary screen, biochemical, fluorescence polarization, uHTS. 26S proteasome non-ATPase regulatory subunit 14 (Homo sapiens), O00487. human 26S proteasome, Ub4-pepOG fluorescence polarization; 20S core pre-blocked with epoxomicin. calls only at 20 µM. actives 0.59% (n = 360,000);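 active = inhibition at 20 µM, scaled to each plate's controls, above about 33%, limit read from the data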
Rpn11 inh conf: Rpn11 (PSMD14) deubiquitinase inhibitors, confirmation, biochemical, fluorescence polarization, single concentration. actives 29% (n = 1,900). shares compounds with Rpn11 block. purified human 26S proteasome, Ub4-pepOG fluorescence polarization; proteasome pretreated with epoxomicin. AID 602318, 2012. inhibition, % at 20 µM
MMP-2 inh: MMP-2 enzyme inhibition, confirmation, counter-screen for RPN11 inhibitor project, biochemical, fluorescence, single concentration | actives 4% (n = 1,900) | AID 602330, 2012 | inhibition, % at 20 µM | shares compounds with Rpn11 block | recombinant MMP-2, FRET peptide cleavage fluorescence;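 also: human MMP-2 activated beforehand with APMA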
Target sequence (P08253 whole entry, looked up): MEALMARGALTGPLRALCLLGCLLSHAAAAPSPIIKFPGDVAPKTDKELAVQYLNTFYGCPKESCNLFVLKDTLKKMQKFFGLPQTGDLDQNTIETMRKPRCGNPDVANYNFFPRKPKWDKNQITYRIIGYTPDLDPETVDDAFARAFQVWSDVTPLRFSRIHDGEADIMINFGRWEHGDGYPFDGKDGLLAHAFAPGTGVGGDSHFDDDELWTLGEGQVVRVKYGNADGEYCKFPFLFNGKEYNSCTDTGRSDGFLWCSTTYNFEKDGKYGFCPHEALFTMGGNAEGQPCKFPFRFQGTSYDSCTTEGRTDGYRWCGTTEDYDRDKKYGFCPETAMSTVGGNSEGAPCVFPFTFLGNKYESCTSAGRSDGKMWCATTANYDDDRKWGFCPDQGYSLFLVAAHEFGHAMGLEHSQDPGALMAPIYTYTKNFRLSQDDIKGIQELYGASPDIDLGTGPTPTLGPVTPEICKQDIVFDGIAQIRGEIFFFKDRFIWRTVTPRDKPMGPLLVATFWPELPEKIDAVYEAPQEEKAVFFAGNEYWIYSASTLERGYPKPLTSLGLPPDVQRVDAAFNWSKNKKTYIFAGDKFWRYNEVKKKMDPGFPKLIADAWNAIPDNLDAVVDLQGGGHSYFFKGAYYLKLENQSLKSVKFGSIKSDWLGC
Thrombin inh: bovine thrombin protease inhibition, confirmation, counter-screen for Rpn11 inhibitor project, biochemical, fluorescence polarization, single concentration. actives 13% (n = 1,900). inhibition, % at 20 µM. bovine thrombin cleavage of Ub4-pepOG. shares compounds with Rpn11 block. AID 602333, 2012;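 active = mean inhibition at least 40% at 20 µM, or signal 3 deviations below plate average, so some actives read negative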;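 also: plate controls were thrombin with DMSO for no effect and buffer wells lacking thrombin for full effect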
* marks the source's active call; other numbers are inactive results; i = inactive; x = not tested or not shown; + = active, no number. Shown are actives, neighbours in structure and some others; about 1.3% of the full set was active somewhere. Rule as the data show it, unless noted: active = inhibition above about 40%; inactive = the rest.

SMILES | PKA-R1A activ | Neddylation inh | PKA-R2B act | Rpn11 block | Rpn11 inh conf | MMP-2 inh | Thrombin inh
Cc1cc(C)c2c(N)c(C(=O)N/N=C/c3cccs3)sc2n1 | x | -43 | x | + | 58* | -12 | 41*
O=[N+]([O-])c1ccc(NN=C(Oc2ccccc2)c2ccc([N+](=O)[O-])cc2)cc1 | 4 | -51 | 1 | + | 9 | -43 | -14
COc1ccccc1-n1cnc2c(c1=O)c1nc3ccccc3nc1n2-c1ccc(C)c(C)c1 | -5 | 15 | 3 | + | 24 | -23 | 0
COc1ccc(NC(=O)Cn2c(C(C)C)nc(C)cc2=O)cc1Cl | -10 | -2 | -13 | i | x | x | x
CCOc1ccccc1CNC(=O)C1CCCN(c2nnc(C)c3c(C)n(-c4ccccc4)nc23)C1 (stereo not drawn) | 0 | x | -1 | + | 25 | -29 | 2
O=C(c1ccccc1)c1c(-c2ccccc2)[nH]n(-c2ccccc2)c(=O)c1=O | 10 | -3 | -3 | i | x | x | x
COc1ccc(-c2cc(NC=O)c3ncc(-c4ccc(C(C)=O)cc4)n3c2)cn1 | x | 35 | x | + | 26 | -9 | 11
O=C(O)c1cccc(N2CCCC2=O)c1 | -9 | 4 | 11 | i | x | x | x
CCOC(=O)c1c(NC(=O)c2cc(-c3ccc(O)cc3)on2)sc(C(C)=O)c1C | -5 | 9 | -1 | + | -14 | -32 | -6
CSc1ccccc1OCc1cc(C(=O)N(C)Cc2ccncn2)no1 | 6 | -4 | -9 | i | x | x | x
COc1cc(OC)cc(-c2c(C#Cc3ccsc3)c3cc(-c4ccc(C(N)=O)cc4)ccc3n2C)c1 | -2 | x | -9 | + | 12 | 7 | 10
CC(=O)C1=C(O)C2(C)c3c(O)c(C)c(O)c(C(C)=O)c3OC2CC1=O (stereo not drawn) | -1 | -1 | 8 | + | 69* | 12 | 91*
Cc1ccc(C(=O)COc2ccc3c(C)cc(=O)oc3c2)cc1 | -5 | 2 | -20 | i | x | x | x
CC(=O)Nc1cc(-c2ccc(N3CCN(C)CC3)cc2)cn2c(-c3ccc(F)c(Cl)c3)cnc12 | x | x | x | i | x | x | x
Cc1ccccc1NC(=O)Cn1nnc(S(=O)(=O)c2ccc(C(C)(C)C)cc2)c1N | 1 | 0 | 10 | + | 31 | -17 | -6
CN(C)S(=O)(=O)c1cccc(NC(=O)c2cc3c(=O)n4ccccc4nc3s2)c1 | 1 | 61* | 4 | + | 0 | 9 | -2
COc1ccccc1Cn1c(=O)oc2ccccc21 | 0 | 1 | 4 | i | x | x | x
Brc1ccc(-c2nn3c(-c4ccco4)nnc3s2)o1 | -7 | -162 | -6 | i | x | x | x
Nc1nc2c(nc(N3CCCCC3)n2[C@@H]2O[C@H](CO)[C@@H](O)[C@H]2O)c(=O)[nH]1 | -10 | -1 | 3 | i | x | x | x
CCOC(=O)N1CCC(N2C(=O)c3ccc(C(=O)Nc4cccc(OC)c4)cc3C2=O)CC1 | -6 | -9 | -6 | i | x | x | x
COc1cc(NC(=O)CN(C)S(=O)(=O)c2ccc(C)cc2)cc(OC)c1 | 0 | 5 | -4 | + | 3 | 21 | -1
O=C(CN1C(=O)c2ccccc2S1(=O)=O)NCCSc1ccccc1 | 10 | 1 | 6 | + | -7 | -26 | -19
COc1cc(/C=N/n2cnnc2-n2nc(C)cc2C)cc([N+](=O)[O-])c1O | -6 | -38 | -5 | i | x | x | x
COc1ccc(C(=O)Nc2ccc3cn[nH]c3c2)c(OC)c1 | -2 | -3 | -3 | i | x | x | x
COc1ccc(-n2cccc2/C=C2/NC(=O)N(c3cccc(Cl)c3)C2=O)cc1 | -3 | 20 | -11 | + | 6 | -18 | 4
SMILES | PKA-R1A activ | Neddylation inh | PKA-R2B act | Rpn11 block | Rpn11 inh conf | MMP-2 inh | Thrombin inh
O=c1cc(N2CCN(c3ccccc3)CC2)[nH]c(=O)n1Cc1ccc(F)cc1 | 4 | -2 | -2 | i | x | x | x
C=CCc1c(C)nc(-c2ccccc2)nc1N/N=C/c1ccccc1 | 6 | 3 | 1 | i | x | x | x
COc1ccc(NC(=O)CN(C)S(=O)(=O)c2ccc(Cl)cc2)c([N+](=O)[O-])c1 | -3 | -11 | 0 | + | 34 | -16 | -3
N=C1/C(=C\c2ccc(SCc3ccccc3)o2)C(=O)N=C2SC=NN12 | -11 | -9 | -2 | i | x | x | x
O=C(Nc1ccc(Cl)cn1)c1cccc(S(=O)(=O)N2CCCCC2)c1 | 1 | -2 | -9 | i | x | x | x
N#CCOc1coc(CN2CCN(c3ccccc3)CC2)cc1=O | -2 | 12 | 15 | i | x | x | x
CCc1nccn1CCC(=O)NC1CC(C)(C)Cc2c1cnn2-c1cccc(F)c1 (stereo not drawn) | -13 | -3 | -3 | i | x | x | x
O=C(Cc1cccc2ccccc12)Nc1ccc(-c2cc3ccccc3oc2=O)cc1 | -5 | -155 | 3 | + | 10 | -9 | -7
O=C(CCCCCNc1nc(=S)[nH]c2ccccc12)NCCC1=CCCCC1 | 0 | -73 | 0 | i | x | x | x
Cc1ccnc2nc(C(=O)Nc3ccc(N4CCOCC4)cc3)nn12 | 8 | -3 | 0 | + | -5 | -49 | -10
CC(C)C[C@@H](CO)N1CCN(Cc2ccc([N+](=O)[O-])cc2)CCC1=O | -6 | -21 | 7 | i | x | x | x
Cc1cc(=O)oc2cc(OCC(=O)c3ccc4c(c3)NC(=O)CO4)ccc12 | -2 | 7 | -7 | + | 3 | -24 | -6
COc1cc(/C=C2\N=C3CCCCCN3C2=O)ccc1O | 13 | -13 | -6 | + | 88* | -27 | 67*
Cc1cc(C(=O)N/N=C/c2ccc(-c3cccc(Cl)c3Cl)o2)n[nH]1 | -16 | 36 | -11 | + | 22 | -34 | -13
O=C(/C=C/NCc1cccnc1)c1ccc(-c2ccccc2)cc1 | -8 | -25 | -6 | i | x | x | x
CCc1ccc(NC(=O)C(=O)c2ccccc2NC(C)=O)cc1 | 7 | 2 | 7 | i | x | x | x
Nc1ccc2c(c1)C(=NO)c1cc([N+](=O)[O-])ccc1-2 | 11 | -92 | -2 | + | 12 | -3 | 7
